Rows were chosen to be rich in hits. Some 12% of all compounds tested hit in one or more screens of this group.
Sfp PPTase inh: Sfp phosphopantetheinyl transferase inhibition; actives 3.5% (n = 310,000); Biochemical Sfp PPTase activity, qHTS; Potency, µM, for the others: largest response in the series, negative = inhibition, usual class: inhibitors; Q9F4F7;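 also: the enzyme is Sfp with the accession as filed and its product quenches rhodamine fluorescence; 0% = enzyme reaction without inhibitor and -100% = no enzyme wells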
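Compounds were incubated with enzyme (final 15 nM) for 15 min at room temperature before substrate addition started the reaction. Fluorescence at 525 nm excitation, 598 nm emission was recorded immediately and after 30 minutes.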
HP1b chromo inh: HP1-beta chromodomain-methylated histone interaction inhibition; Potency, µM (doses to about 114 µM), without a hit: at the highest dose activity change, negative = inhibition, actives largely listed as inhibitors; actives 0.56% (n = 390,000); AlphaScreen HP1-beta / biotin-H3K9me3 peptide binding; AID 540317; P83916; also: nearly all actives have a fitted effect of over 70% in size
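AlphaScreen: HP1-beta (50 nM) preformed 30 min with biotin-H3(1-18)K9me3 peptide (50 nM) in PBS pH 7.4, 0.01% Tween-20. Compound added for 30 min at RT, then streptavidin donor/nickel chelate acceptor beads (10 ug/mL) for 30 min.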
PLK1 PBD inh: inhibitors of human PLK1 polo-box domain binding. Plk1 PBD binding of FITC phosphopeptide, fluorescence polarization. actives 2.8% (n = 360,000). P53350. Potency, µM, inactives show max response, negative = inhibition, most hits filed as inhibitors; also: series mostly up to about 57 µM; % is scaled to controls: 0 for no effect and ±100 for the full control effect; nearly all actives have a fitted effect of over 65% in size
JMJD2A Tudor inh: JMJD2A Tudor domain (human) inhibition | O75164 | AlphaScreen JMJD2A-Tudor / H3K4me3 peptide binding | Potency, µM (doses to about 114 µM), without a hit: at the top dose activity change, negative = inhibition, usual class: inhibitors | actives 4.4% (n = 390,000); also: % is scaled to controls: 0 for no effect and ±100 for the full control effect; nearly all actives have a fitted effect of over 50% in size
G9a inh: blocks human histone lysine methyltransferase G9a. Potency, µM (doses to about 102 µM), for the others: at the top dose activity, negative = inhibition, usual class: inhibitors. actives 8.8% (n = 350,000). Q96KQ7. G9a H3K9 monomethylation, AlphaScreen, 2 h; also: % is scaled to controls: 0 for no effect and ±100 for the full control effect; nearly all actives have a fitted effect of over 75% in size
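Using a bead-based AlphaScreen, monomethylated H3K9 product from 2 h room-temperature reactions (G9a 20 nM, peptide 500 nM, SAM 20 uM) was detected with 0.5 ug/mL rabbit anti-H3K9me1 antibody.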
BAZ2B block: inhibitors of human BAZ2B bromodomain. actives 4.4% (n = 360,000). AlphaScreen BAZ2B-H3K14Ac peptide displacement. Q9UIF8. Potency, µM (doses to about 114 µM), for the others: at the highest dose activity change, negative = inhibition, actives largely listed as inhibitors. AID 504333; also: % is scaled to controls: 0 for no effect and ±100 for the full control effect; nearly all actives have a fitted effect of over 60% in size
Target sequence (Q9UIF8 whole entry, looked up): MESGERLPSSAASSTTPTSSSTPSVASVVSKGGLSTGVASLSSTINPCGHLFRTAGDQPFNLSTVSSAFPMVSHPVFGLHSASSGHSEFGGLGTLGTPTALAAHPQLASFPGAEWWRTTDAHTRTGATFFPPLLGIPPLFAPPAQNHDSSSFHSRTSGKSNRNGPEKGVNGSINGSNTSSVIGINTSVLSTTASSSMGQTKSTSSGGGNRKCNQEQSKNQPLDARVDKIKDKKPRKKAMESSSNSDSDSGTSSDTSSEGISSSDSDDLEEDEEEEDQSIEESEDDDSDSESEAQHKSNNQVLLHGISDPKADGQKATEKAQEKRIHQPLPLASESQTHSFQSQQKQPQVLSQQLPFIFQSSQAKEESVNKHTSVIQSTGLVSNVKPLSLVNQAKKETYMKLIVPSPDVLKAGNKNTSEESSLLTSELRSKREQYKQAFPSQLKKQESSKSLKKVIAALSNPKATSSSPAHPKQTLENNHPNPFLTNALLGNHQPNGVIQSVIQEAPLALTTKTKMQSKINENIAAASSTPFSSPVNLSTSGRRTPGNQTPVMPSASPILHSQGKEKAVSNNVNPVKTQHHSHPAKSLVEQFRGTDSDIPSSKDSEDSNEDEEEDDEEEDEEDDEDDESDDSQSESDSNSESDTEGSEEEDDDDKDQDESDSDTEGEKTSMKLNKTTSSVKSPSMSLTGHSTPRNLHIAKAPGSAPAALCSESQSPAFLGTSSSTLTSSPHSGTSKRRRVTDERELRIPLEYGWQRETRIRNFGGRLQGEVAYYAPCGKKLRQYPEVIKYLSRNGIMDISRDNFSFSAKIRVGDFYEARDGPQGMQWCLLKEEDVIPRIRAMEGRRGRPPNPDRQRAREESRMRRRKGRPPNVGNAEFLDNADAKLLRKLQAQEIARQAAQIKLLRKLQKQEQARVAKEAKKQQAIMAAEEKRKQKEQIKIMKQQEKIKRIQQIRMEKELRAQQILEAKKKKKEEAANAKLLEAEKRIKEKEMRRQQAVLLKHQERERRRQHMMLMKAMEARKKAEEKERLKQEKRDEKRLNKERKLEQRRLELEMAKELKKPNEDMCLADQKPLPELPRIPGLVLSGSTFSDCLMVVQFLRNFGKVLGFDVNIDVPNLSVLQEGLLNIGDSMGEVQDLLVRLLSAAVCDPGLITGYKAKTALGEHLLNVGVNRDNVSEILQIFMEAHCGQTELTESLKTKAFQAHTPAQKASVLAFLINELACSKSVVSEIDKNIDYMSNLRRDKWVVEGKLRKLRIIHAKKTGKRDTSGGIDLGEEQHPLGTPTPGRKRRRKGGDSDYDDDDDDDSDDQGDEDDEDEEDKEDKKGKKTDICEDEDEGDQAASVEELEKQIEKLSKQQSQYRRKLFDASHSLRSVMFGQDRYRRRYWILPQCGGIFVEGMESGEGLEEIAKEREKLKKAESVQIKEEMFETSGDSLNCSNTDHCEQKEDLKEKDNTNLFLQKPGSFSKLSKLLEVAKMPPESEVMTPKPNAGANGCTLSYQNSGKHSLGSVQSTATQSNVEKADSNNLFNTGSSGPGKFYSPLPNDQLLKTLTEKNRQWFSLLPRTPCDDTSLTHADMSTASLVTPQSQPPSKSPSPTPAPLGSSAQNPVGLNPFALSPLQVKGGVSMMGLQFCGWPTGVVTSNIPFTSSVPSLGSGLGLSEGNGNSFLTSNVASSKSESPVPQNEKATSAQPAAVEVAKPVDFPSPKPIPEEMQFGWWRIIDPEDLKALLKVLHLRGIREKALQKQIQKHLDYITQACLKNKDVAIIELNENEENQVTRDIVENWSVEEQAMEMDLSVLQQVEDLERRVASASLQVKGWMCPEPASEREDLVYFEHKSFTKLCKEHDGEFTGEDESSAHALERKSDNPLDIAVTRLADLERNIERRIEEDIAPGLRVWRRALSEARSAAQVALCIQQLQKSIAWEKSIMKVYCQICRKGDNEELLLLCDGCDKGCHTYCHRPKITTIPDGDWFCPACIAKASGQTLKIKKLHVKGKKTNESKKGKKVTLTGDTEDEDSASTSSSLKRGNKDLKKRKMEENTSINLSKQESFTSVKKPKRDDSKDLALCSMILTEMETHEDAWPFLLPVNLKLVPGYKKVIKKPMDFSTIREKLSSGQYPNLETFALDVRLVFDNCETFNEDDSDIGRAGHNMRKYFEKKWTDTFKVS
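Complex of BAZ2B and biotin-H3K14Ac (50 nM apiece) forms over 30 min at RT, then faces library compounds up to 110 uM for another 30 min; AlphaScreen beads added, 20 min dark incubation, luminescence read.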
An asterisk follows results filed as active; ? = inconclusive; / = not tested or not shown; [ ] = dose if it differs, or a comment. Calls follow the shape of the dose curve; as a rule, active = well fitted curve in the direction sought with a large enough effect; inconclusive = small, poorly fitted or top-dose-only effect, or another doubt; inactive = no such curve, though single readings can be large; an effect the other way counts as inactive or inconclusive. Potency is read from the fitted curve at half-maximal effect.

SMILES	Sfp PPTase inh	HP1b chromo inh	PLK1 PBD inh	JMJD2A Tudor inh	G9a inh	BAZ2B block
c1ccc(-c2cn(C[C@H]3CC[C@@H]([C@@H]4CC[C@H](Cn5cc(-c6ccccn6)nn5)O4)O3)nn2)nc1	-10%	33%	4%	3.2µM*	?	0.71µM*
COc1cc2c(cc1OC)CN(C(=O)CCNS(=O)(=O)c1ccccc1F)CC2	18%	26%	-4%	-19%	20%	-4%
CNC(=S)Nc1ccc(Cc2ccncc2)cc1	5%	41%	-2%	-5%	8%	-3%
CNC1=C(Cl)C(=O)c2ccncc2C1=O	2%	/	/	/	/	/
O=C(CN1C(=O)COc2ccccc21)NCCCN1CCc2ccccc2C1	20µM*	22%	-12%	?	?	-3%
COc1ccc(S(=O)(=O)Cc2ccc(C(=O)N3CCN(Cc4ccccc4)CC3)o2)cc1	7%	21%	-20%	-31%	35µM*	-6%
CCOc1ccc(/C=C(\C(=O)O)c2ccc(S(=O)(=O)N3CCCCC3)s2)cc1OC	/	7%	-12%	-12%	/	/
O=c1c(C(c2ccc(Cl)cc2)c2c(O)nc3n(c2=O)CCS3)c(O)nc2n1CCS2	-3%	30%	27µM*	-11%	-23%[12.7 µM]	-16%
Cc1ccc(C)c(S(=O)(=O)N2CCN(CC(=O)NC(=O)NCc3ccco3)CC2)c1	7%	?	?	50µM*	-33%	-25%
Cc1cc(Cl)c(OCCOCCN2CCC(C)CC2)c(Br)c1	-5%	-20%	2%	7.9µM*	?	?
COc1cc(C(=O)N/N=C(\C)Cc2ccccc2)cc(OC)c1OC	-6%	11%	-4%	8.9µM*	14%	-8%
O=C(Nc1ccc(Cl)c([N+](=O)[O-])c1)c1cnccn1	0%	5%	-4%	?	-10%[59 µM]	50µM*
O=C(CCN1CCOCC1)Nc1cc(C(=O)Nc2ccc(Cl)cc2)ccc1N1CC2CC(C1)c1cccc(=O)n1C2 (centres undefined)	4%	9%	-4%	-21%	8%	-24%
O=C(CSc1nc2c(cnn2-c2ccccc2)c(=O)[nH]1)N1N=C(c2cccs2)CC1c1ccc(F)cc1 (centres undefined)	5%	7%	?	-11%	28µM*	-26%
CCOC(=O)c1cccc(NC(=O)Cn2ncc3c4ccccc4n(Cc4ccccc4)c3c2=O)c1	/	11%	/	?	-1%[59 µM]	2%
COc1cccc(N(C(=O)c2ccco2)C(C(=O)NC2CCCC2)c2ccc(N(C)C)cc2)c1 (centres undefined)	3%	?	-1%	?	?	?
O=C(c1cccc(F)c1)N1CCC[C@@]2(CCN(c3ccccn3)C2)C1	9%	/	/	/	-6%[12.7 µM]	/
Nc1c(C(=O)NC2CCCCC2)c2nc3ccccc3nc2n1/N=C/c1ccco1	-4%	/	/	/	19%[59 µM]	/
Cc1cc(C)nc(SCC(=O)Nc2ccccc2[N+](=O)[O-])n1	18%	-3%	-6%	-4%	8%	-25%
O=C(O)CCC(=O)Nc1ccc2c(c1)Cc1cc(NC(=O)CCC(=O)O)ccc1-2	-8%	3%	?	89µM*	39%[0.501 µM]	?
O=C(C=Cc1ccco1)c1ccc2ccccc2c1	/	?	-11%	-15%	/	/
O=C1c2ccccc2C(=O)C12OC2c1cccc2ccccc12 (centres undefined)	28µM*	12%	?	-24%	6.3µM*	1%
CC(=O)c1sc(N/N=C2\CC3CC2C(C)C3(C)C)nc1C (centres undefined)	35µM*	-12%	-25%	?	40µM*	?
CCCc1nc2ccc(NC(=O)c3cccs3)cc2c(=O)n1Cc1ccccc1Cl	-1%	?	30µM*	?	8%[59 µM]	-5%
O=C(Nc1cccc2cccnc12)c1cccc([N+](=O)[O-])c1	-2%	25%	-6%	-11%	79µM*	-32%
